# Whole data set: some 2,300 sequences, median “median log2 fold change of GCK-ALFA target abundance (FLAG IP / Myc IP barcode read proportion)” near 0.095, cut for the lowest 2% near -0.47. The full list was thinned out, with the lowest values kept by preference.
# B1: LC3A_147_503 (protein)
# chain: YLLKVDIDIIVKNAEEEVKKMVEEIEEELKKKGFEVKVKINIEQLDENTTYISINIEVKAKTKEEAEEAANYIIDKFDKYLEENKDKILGALISVEIEKE
# B2: LC3A_28_660 (protein)
# chain: SATREAADAAIAAARAAAARGEPAVITLTVTGDATPEDIDYVLAALEEIAAILAPIPGSAIVIDLEAGVDPEHRQRIIDKAEELEKRYPNVTVIIAEEEE
# B3: LC3A_3_1416 (protein)
# chain: MEEAKKKALEALKKAGHSEETLKALNELVDLLEARGAEEEAKEVLELVLENKDISSELLLEVLNEAIELLTVKKLSPEEVIKELKEELRIARNEEEIIEL
# B4: LC3A_3_1375 (protein)
# chain: SEELIEETLAYLREKGKSEETLEAVRRAMEALAEKGYEEALKTFAELLKEMEDLPDEILLDFAEDVLEAVENEDLNEEELIEFIKEEARVARSEGEIIEL
# B5: LC3A_free_8_2497 (protein)
# chain: SRQEIVDRLLELIDELEEELEEKAKELGLSELDILDITLELGSLKAEIISNSDEPLEVIREELEEGLEEIIELTEELSEELEELAEEGAEKILEELEELE
# B6: LC3A_28_1014 (protein)
# chain: SHMEERVAALIAEIEAALAKGEYVVATLTITPEDSLEEVKAAMERVGKAALEAAKKGIVDVVVDLEKGVSQEKLDAVMEAADELEKKAPKLNVVIALEEE
# B7: LC3A_free_0_2106 (protein)
# chain: MTVVGEVLAITEKALTPEQLKKVKEEMEKIAKELEEEYGMKVEVTVKEVDGRTVFTLKFSKEGLSIEEAIEIVDEVADKLEEKLKELGADVTIYTSVYEE
# B8: LC3A_17_542 (protein)
# chain: MEEIKKELEELLKKLEKLVEKLAEYDPEKAKKLKKKLEEAKKLIKAGKLKEAAELLAEAAREAAEAWEELEPEYGTEASVYAMEASGLELEAIGILLKLD
# B9: LC3A_17_544 (protein)
# chain: MEELKKELEKLLKKLEELVKELEKYDPEKAKKLKKQLEEAKKLIKAGKLREAAELLAKAAREAADAFEKLEPKYGTKASVLAMEASGLELEAIRILLKLE
# B10: LC3A_28_1074 (protein)
# chain: SAVEEENEKILKEAKEAKEKGEPAVITIKIDESDTDEDIEKKLETIREVAEILKDVEGAAIIIDLEGEKALSRLDEVADLADELEEKYPNLTVIIALDDE
# B11: LC3A_free_46_2358 (protein)
# chain: YKAEIDIDLLHEDKEVLEKAVEEIEKAAREIAEKYGLKVEIEKEFEKLPDGSYYARIRITLEGEDKEKVEEAVNELINEIDKISKKYDVASIISYEIEEK
# B12: LC3A_free_8_2524 (protein)
# chain: SKQEFANKATEVLDELEEKLRKALEELGASRLDILEAEVLVGSIIAEVISLSDKEPEEQLKAIKEGLKDLVEELEKYKETVKKLADEALKKIEEIKKELE
# B13: LC3A_147_445 (protein)
# chain: VKVEVTIGVLMKNKPEVGDELVEKLRETAEAAGAEVEVEVEREKIDENTVYLLIKLTLTTETREAAEALANKVIDTVEEFAEKHKDEILGYIISVEISEA
# B14: LC3A_127_188 (protein)
# chain: EIEKLIKELLKELEKLSELLSSPDFDLEEAEKLAKKILKLAKELEKLDPRFKPLVEDAKELLKIIEEMKNASPAEQEELKEHALMLVEGMEIEALSLELK
# B15: LC3A_free_46_2376 (protein)
# chain: YKIEIDIYFSAMSKEKAEEMAEEIKKAAEEISKKTGVKIEVEVKIITDENGETWLEVKVTIEGEDKEKALKAATELIDKFDEIAEKHGVSLIISVEEIDE
# B16: LC3A_59_2018 (protein)
# chain: SEELEALRERLREAVDDIDAFVAIVREGLERFRDDPERVRALLRAAMDVIVEELGMDPEEAEKTLAEMLAIWETEPDKEEAIARVTELVRDTLLLTPIEE
# B17: LC3A_free_8_2515 (protein)
# chain: MNQEFANKATEILEELEEKLVELLKEKGASELDILEAELLIGSAIAEVISLSDKSPEEILKAIRESLEELVEELEEHREEVKELAEEALKKIEEKKKELE
# B18: LC3A_3_1855 (protein)
# chain: MEEIIEEALKLLKELGRSEETIEAARKLLEALKERGFEEAAKVLLEELKKLKNVSDEDLLEMFNELLKALEEEDLNEEEAIELIKSEARVLLNAEEIEEL
# B19: LC3A_3_1647 (protein)
# chain: PEEEVEETVELLREAGHSEETIEAFRETAEALLERGYEEALRVLIEETRELLDLPDEILLAMLEEVLRVIKEEDLSEEEVIEEIRRIARIARSEGEIIEL
# B20: LC3A_free_39_2193 (protein)
# chain: SAAETEKAKAELLALAAEAGEEAKKLAEEIIKLIGEDLEKLKKLLEALKKAKEAGVDVLEVLKEALELAKELKKQGKSKEEIFEEVLELIEDAINLIPID
# B21: LC3A_28_1195 (protein)
# chain: SLAEETIKKIREQAKKALEEGDGAVIEVNISKELSDEGIDKILETIKEEAAKLADLESVSIIINVESGVSQENIDKIADTGEEIEEKYPNVTVIIALDED
# B22: LC3A_28_898 (protein)
# chain: MSALESAEAALAAVRAAVAAGDQAPLVLEVKAPSTEEDTEKLIELLEEIAREASQLTGVTIVIDIDESVSEENQQKLIDKAEELEKKYPNVTVIIALPES
# B23: LC3A_28_683 (protein)
# chain: SETDESIEKALKKAKEALEKGKPEVIEIKVSGDTTEEELEKILEALEEIAEIANKVPGSAIIIDIDADLPQEFRDKLIDKAEELEEKYPNVTIIFALEER
# B24: LC3A_free_0_2122 (protein)
# chain: KKTVVEVVVILDESTSKETAEEIYEKLKEKAEELAKEAGAEVESSLSEVDGSYIITIKITLPTDDIDKALELEDKLVETAEEIAKEAGVEATIYSSVYLE
# B25: LC3A_3_1412 (protein)
# chain: LEERREALLAELRAAGWSEETLAAVEELLEALLARGAEEEAERALELLRAARDLPSERLLEVVEEALRALREEGLSPEEVIALLEELLRVARAEQEIEEL
# B26: LC3A_28_1281 (protein)
# chain: SEIEEEIERAIKEAKEAKEKGEPAVIEIEVPGDATEEEIEKVIKGLEEIAEILKDIPNQAIVINVDSGVKEEHIDKLVDKAEEIEEKYPNVTVIIALDED
# B27: LC3A_3_1385 (protein)
# chain: MEEEMEKTLERLREAGHSEETIEAARKALEALIEKGYENSAKTFIELLDELIHLPDELLLELFEDVLELIETEDIDEETLTEKIKEIASVYKNESEIEEL
# B28: LC3A_free_26_2139 (protein)
# chain: EKFVDIYLIDEAIDALEKAKELAKKIEGIGEKLVKLLEEALKLIEKETLESLEKAIKILKEIKELIEKDKTIDEETKKELLELVTKALEKVEEVVKIMKE
# B29: LC3A_3_1411 (protein)
# chain: LEERLAATEALLREAGHSEETLAAFRRLVELLLERGAEEEAERVLELVAEAKDISSEDLLAVLEEVIRALEEEGASPEEAVERLEELLRIARAEQEIEEL
# Molecular target: MAP1LC3A, Q9H492
# Assay: median log2 fold change of GCK-ALFA target abundance (FLAG IP / Myc IP barcode read proportion) (log2 ratio); each designed protein is fused to an ALFA-tag nanobody in HEK293 cells to bring the named protein to FLAG-tagged glucokinase (GCK); Myc marks an untargeted standard; higher = target protein stabilised (more abundant)
# Settings: target protein: 3xFLAG-MCP-GCK-ALFA reporter; HEK293 landing pad (RPLP)
# In short: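 Sequencing of reverse-transcribed, amplified circular RNA barcodes from anti-FLAG and anti-Myc immunoprecipitates provided the readout for an ALFA-nanobody-fused binder library recombined into HEK293 landing-pad cells. Those cells were induced with 2 μg mL^−1 doxycycline, transfected with a plasmid expressing a FLAG-tagged target and a Myc-tagged standard, and lysed after 48 h. Target abundance is the per-binder median log2 ratio of FLAG to Myc barcode read proportions. Only barcodes at a proportion of ≥10^−7 in both replicates and binders with ≥3 barcodes per replicate were kept, with a 10^−6 pseudocount added before the two replicates were pooled.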
row,Binder,median log2 fold change
1,B1,-0.665
2,B2,0.104
3,B3,0.297
4,B4,0.306
5,B5,-0.679
6,B6,-0.297
7,B7,-0.0524
8,B8,-0.71
9,B9,0.0592
10,B10,0.0473
11,B11,-0.026
12,B12,-0.575
13,B13,-0.265
14,B14,0.156
15,B15,-0.231
16,B16,-0.587
17,B17,0.159
18,B18,0.224
19,B19,0.138
20,B20,0.242
21,B21,0.229
22,B22,0.201
23,B23,-0.521
24,B24,-0.221
25,B25,0.243
26,B26,-0.286
27,B27,0.082
28,B28,0.132
29,B29,0.212

# Reference: the supplement of paper PMC12632987
